Screening results deposited in PubChem BioAssay by several laboratories.
HSF1 activator – increases HSF-1 driven luciferase reporter signal; NIH3T3-HGL HSF-1 luciferase reporter, MG132, 8 h; 100% = twice DMSO control signal; activation, % at 9 µM; 1.7% of 300,000 active;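 active means mean replicate activation of at least 50% with a set share of replicates each reaching 50%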;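 further: 0% = median of the neutral control wells and 100% = twice that signal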
GAA850 FXN act – increases GAA850 frataxin promoter reporter activity; activation, % at 6 µM; AID 540364; 0.56% of 360,000 active; HEK293 lucGAA850 FXN promoter luciferase reporter, 24 h; percent of 10 µM SAHA response;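 active means activation above the average of all compounds screened plus 3 SD, cutoff fixed separately per campaign, cut at about 7.5% in these data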;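 further: 0% = DMSO wells and 100% = 10 µM SAHA wells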
HSF1 inhib – HSF1 inhibition | NIH3T3-HGL HSE-luciferase, MG132-induced, luminescence 8 h; stronger effect = lower value | activity change, negative = inhibition, % at 7.5 µM (by protocol) | 0.77% of 300,000 active | AID 2098;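 active means more than half of replicate wells show activity change below -50%, luminescence cut by over half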;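 further: luciferase reports HSF-1 transcriptional activity via heat shock element; 0% = median of DMSO wells and -100% = zero luminescence signal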
HSP90 inh – inhibitors of HSP90 luciferase refolding in rabbit reticulocyte lysate. luciferase refolding luminescence, 3 h. inhibition, % at 5.6 µM. 0.91% of 290,000 active. AID 1789;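 active means inhibition above the screen-wide mean plus 3 SD, computed separately per campaign, cut at about 16% in these data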;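 further: 0% = DMSO wells and 100% = 60 µM geldanamycin wells; inhibitors lower the luminescence because luciferase stays unfolded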
NR0B1 inh – inhibitors of human orphan nuclear receptor DAX1 (NR0B1). P51843. HEK293 Gal4-DAX1 luciferase reporter, luminescence. inhibition, % at 6.75 µM. 0.99% of 340,000 active;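 active means inhibition above the mean over all tested compounds plus 3 SD, cut at about 4.2% in these data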;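 further: 0% = DAX1-transfected cells with DMSO and 100% = empty-vector control cells with DMSO; inhibition shows as a rise in luminescence from relieved DAX1 repression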
AHR activator – activators of human aryl hydrocarbon receptor; P35869; AHR-responsive luciferase reporter cells, luminescence; activation, % at 5 µM; 2.5% of 320,000 active; in the data active means activation above about 47%;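 further: 0% = vehicle wells and 100% = reference agonist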
Target sequence (P35869 whole entry, looked up): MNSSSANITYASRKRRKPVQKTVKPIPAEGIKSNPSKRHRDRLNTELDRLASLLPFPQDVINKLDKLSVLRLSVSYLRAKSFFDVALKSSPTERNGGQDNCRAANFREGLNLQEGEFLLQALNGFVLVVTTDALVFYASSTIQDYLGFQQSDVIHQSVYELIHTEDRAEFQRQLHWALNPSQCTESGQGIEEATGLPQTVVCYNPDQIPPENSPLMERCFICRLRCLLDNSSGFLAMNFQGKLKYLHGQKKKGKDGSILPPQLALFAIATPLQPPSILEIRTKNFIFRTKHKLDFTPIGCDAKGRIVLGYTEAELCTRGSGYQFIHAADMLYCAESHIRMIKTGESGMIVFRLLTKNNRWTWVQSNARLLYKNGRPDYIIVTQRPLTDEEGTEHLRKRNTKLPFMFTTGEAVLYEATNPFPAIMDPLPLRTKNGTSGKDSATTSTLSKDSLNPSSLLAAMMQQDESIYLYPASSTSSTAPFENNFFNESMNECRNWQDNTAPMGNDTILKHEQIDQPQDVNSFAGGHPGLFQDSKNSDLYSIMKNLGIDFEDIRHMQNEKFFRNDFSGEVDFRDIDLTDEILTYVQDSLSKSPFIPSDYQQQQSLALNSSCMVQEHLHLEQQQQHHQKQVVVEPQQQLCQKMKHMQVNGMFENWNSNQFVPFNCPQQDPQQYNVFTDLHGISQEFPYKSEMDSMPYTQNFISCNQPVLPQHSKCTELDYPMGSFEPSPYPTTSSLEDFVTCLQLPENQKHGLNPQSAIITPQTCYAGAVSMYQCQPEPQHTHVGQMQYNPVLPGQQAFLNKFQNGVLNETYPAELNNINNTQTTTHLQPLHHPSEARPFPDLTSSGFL
* hit, by the source's call; . = no result shown. Shown are actives, neighbours in structure and some others; about 5.9% of the full set was active somewhere.

SMILES	HSF1 activator	GAA850 FXN act	HSF1 inhib	HSP90 inh	NR0B1 inh	AHR activator
CCCN=C(C)C1=C(O)c2ccccc2C1=O	34	5	17	-1	5.3*	-2
Cc1cc(=O)[nH]c(SCC(=O)c2ccccc2)c1C#N	18	2	-1	1	-2	30
C/C(=C\C(=O)c1ccc(Br)cc1)NCc1ccc(C)cc1	9	-1	1	-2	0	9
Fc1c(F)c(F)c(CSc2nc3ccccc3[nH]2)c(F)c1F	56*	-2	33	-1	-1	-3
Cc1cc(C)cc(C(=O)O/N=C(\N)c2ccc(Br)cc2)c1	23	-3	8	-2	-1	10
CC(=O)Nc1cccc(NC(=O)c2ccc3c(c2)CCN3S(=O)(=O)c2ccccc2)c1	12	2	-2	-3	-1	13
COc1ccccc1C(=O)NCCC(=O)Nc1nc2ccccc2[nH]1	-15	2	-7	.	4	12
O=C(Nc1ccccc1)N(O)c1ccc(Cl)cc1	30	1	13	3	1	60*
CCC(=O)c1ccc(OCC(=O)Nc2ccccc2C(=O)N2CCCCC2)cc1	-5	0	-1	.	-2	5
COc1ccc(NC(=O)/C=C/c2ccccc2[N+](=O)[O-])c(OC)c1	6	-1	-1	1	0	77*
O=C(C1=C[C@@H](c2ccc(Br)cc2)C[C@@H](OCc2ccc(CO)cc2)O1)N1CCN(Cc2ccc3c(c2)OCO3)CC1	12	-2	2	17*	0	2
CCN(CCCNC(=O)COc1cc(=O)n(C)c2ccccc12)c1cccc(C)c1	162*	1	131	4	0	4
COc1cc(/C=C(\C#N)c2nc3ccccc3[nH]2)cc(OC)c1O	38	0	10	4	1	15
COc1cc(C(=O)NCc2ccccc2Cl)ccc1OCC(=O)N1CCOCC1	.	0	.	.	1	.
CCn1c(SCc2nc3ccccc3c(=O)[nH]2)nc2ccccc2c1=O	50	4	23	-6	0	67*
COCCn1c(=O)[nH]c(=O)c2c1nc(-c1cc(Br)c3c(c1)OCO3)n2Cc1ccccc1	59*	4	22	3	0	1
C=CCOc1ccc(C(c2c(C)n(C)n(-c3ccccc3)c2=O)c2c(C)n(C)n(-c3ccccc3)c2=O)cc1	-87	0	-85*	4	-1	0
O=C(/C=C/c1ccco1)NC(=S)Nc1ccc(O)c(-c2nc3ccccc3s2)c1	-6	3	9	0	-1	80*
CCCNC(=O)c1cc2c3ccccc3n(C)c2s1	-2	0	3	0	-1	52*
Cc1cc2sc(NC(=O)c3ccco3)nc2cc1Cl	66*	1	37	4	2	-3
CCCn1c(=O)[nH]c(=O)c2c1nc(-c1ccccc1OC(F)F)n2CCOC	53*	2	23	3	0	-4
O=C1CN(S(=O)(=O)c2cccc(Cl)c2Cl)CCN1	.	1	.	.	1	.
COc1ccc(C)cc1NC(=O)C(NCC(O)c1ccccc1)c1ccccc1 (stereo not given)	19	0	7	2	-1	5
N#C/C(=C\c1ccc(Sc2nc3ccccc3[nH]2)o1)c1ccccc1	71*	-1	43	3	-2	3
CN1/C(=C/C=C/c2n(C)c3cc([N+](=O)[O-])c([N+](=O)[O-])cc3[n+]2C)C(C)(C)c2ccccc21	.	-4	.	.	-1	.
SMILES	HSF1 activator	GAA850 FXN act	HSF1 inhib	HSP90 inh	NR0B1 inh	AHR activator
Cc1[nH]c2ccccc2c1Cc1nnc(SCC(N)=O)o1	10	0	-2	-1	4.7*	15
COc1cc(OC)c(C2Nc3cccc4cccc(c34)N2)c(OC)c1	-15	0	4	13	1	.
COc1ccc(S(=O)(=O)N2CCCCCC2)cc1C(=O)N(CC(C)C)C1CCS(=O)(=O)C1 (stereo not given)	1	1	-1	.	2	3
COc1ccc(CNC(=O)OCCN2CCN(S(=O)(=O)c3ccc(C)cc3)CCC2=O)cc1	-75	2	-68*	2	1	4
N#C/C(=N\Nc1ccccc1)C(=N)N1CCCCCC1	41	3	9	5	6.8*	14
Cc1cc(C(=O)NNS(=O)(=O)c2cccc(Cl)c2)nn1C(C)(C)C	15	-1	-1	2	4.2*	41
